Results filed as inconclusive are left out. Entries that show only a call come without a potency. The source made the active and inactive calls. Unless noted, calls follow the shape of the dose curve; as a rule, active = well fitted curve in the direction sought with a large enough effect; inconclusive = small, poorly fitted or top-dose-only effect, or another doubt; inactive = no such curve, though single readings can be large; an effect the other way counts as inactive or inconclusive.
How the values were obtained:
[1] = P-glycoprotein substrates identified in KB-8-5-11 adenocarcinoma cell line, qHTS therapeutic library screen (AID 1346987); also: nearly all actives have a fitted effect of over 65% in size
Outline: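 Compounds are pinned in dose-response onto KB-8-5-11 cells (500 cells/well, colchicine-free medium) and left 72 h at 37 degree C. CellTiter-Glo luminescence then yields AC50 values.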

[2] = Natriuretic polypeptide receptor (hNpr1) antagonism - Pilot counterscreen GloSensor control cell line (AID 1347045; calls by dose curve; also: series mostly up to about 38 µM)
Outline: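 Control counterscreen: luciferase cGMP-biosensor HEK293 cells (no Npr1) received compound for 30 min at room temperature after GloSensor substrate loading. Luminescence was measured before and 20 min after soluble guanylyl cyclase activation by 50 uM nitroprusside.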

[3] = molecular target: Atrial natriuretic peptide receptor 1 (Homo sapiens) (UniProt P16066); test: Natriuretic polypeptide receptor (hNpr1) antagonism - Pilot screen (AID 1347049; calls by dose curve;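 also: HEK293 cells with hNpr1 and GloSensor cGMP luciferase stimulated by 0.1 nM hNppA; agonist-evoked cGMP luminescence read 20 min after hNppA addition; series mostly up to about 58 µM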)
Outline: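 Cells expressing receptor plus cGMP biosensor are seeded and incubated overnight at 37C, then loaded with GloSensor reagent (2% final) at room temperature for 2 h. Library compounds go on for 30 min. A pre-read precedes agonist (hNppA, 0.1 nM final) and a 20-min readout.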

[4] = molecular target: Atrial natriuretic peptide receptor 2 (Homo sapiens) (UniProt P20594); test: Natriuretic polypeptide receptor (hNpr2) antagonism - Pilot subtype selectivity assay (AID 1347050; calls by dose curve)
Outline: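 Read-out: GloSensor luminescence (CCD imager), baseline vs post-stimulation. HEK293 cells expressing hNpr2; compounds pre-incubated 30-50 min at ambient temperature; hNppC 1 nM final, 20 min.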

[5] = NS1 protein of Zika virus - qHTS assay to identify small molecule inhibitors in human HEK 293 cells (AID 1347053); also: series mostly up to about 46 µM; nearly all actives have a fitted effect of over 55% in size
Outline: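 Readout was TR-FRET using paired anti-NS1 antibodies after 24 h infection of HEK 293 cells with ZIKV MR766 (MOI = 0.5). Compound preceded virus by 1 h; reduced signal reflects lower NS1 expression.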

[6] = molecular target: T1, Tyrosine-protein phosphatase non-receptor type substrate 1 (Homo sapiens) + Leukocyte surface antigen CD47 (Homo sapiens) (UniProt P78324+Q08722); test: CD47-SIRPalpha protein protein interaction - HTRF assay qHTS validation (AID 1347058; active = well fitted curve in the direction sought with a large enough effect in the signal ratio, not every such curve was filed as active; the % refers to the signal ratio; also: series mostly up to about 38 µM)
Outline: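 Soluble extracellular domains (6His-CD47, Avi-tag-biotinylated SIRPalpha) in PBS pH 7.4 with 0.05% IGEPAL CA-630. Compounds were preincubated 30 min at RT with CD47 and anti-His-Eu, then SIRPalpha and SAV-XL665 were added. TR-FRET 665/615 ratio.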

[7] = molecular target: T1, Tyrosine-protein phosphatase non-receptor type substrate 1 (Homo sapiens) + Leukocyte surface antigen CD47 (Homo sapiens); test: CD47-SIRPalpha protein protein interaction - Alpha assay qHTS validation (AID 1347059);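 also: bead proximity luminescence from CD47 binding SIRPalpha after compound preincubation with SIRPalpha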
Outline: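 In PBS (pH 7.4) with 0.05% IGEPAL CA-630, compound is preincubated with biotin-Avi-SIRPalpha ectodomain before His-CD47 ectodomain and affinity beads are added. Light-protected room-temperature incubations; AlphaScreen readout.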

[8] = molecular target: Parathyroid hormone/parathyroid hormone-related peptide receptor (Homo sapiens) (UniProt Q03431); test: qHTS for PTHR1 Agonists: Optimization Screen against the NCGC LOPAC library (AID 1347079);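 also: GloSensor cAMP luminescence in HEK-293 GP2 cells expressing human PTHR1 with IBMX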
Outline: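 HEK-293 GP2 cells, PTHR1 + GloSensor cAMP; 3000 cells/well, o/n. Luciferin + IBMX 0.5mM each (stock), 1 hr 37C. Cpd titration, 1 hr 37C. Lum after 15 min RT. Ctrl M-PTH(1-15) top 10uM.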

[9] = qHTS for Inhibitors of the Functional Ribonucleoprotein Complex (vRNP) of Lassa (LASV) Arenavirus: LASV Primary Screen - GLuc reporter signal (AID 1347082; calls by dose curve; tested in HEK293 reporter line; also: series mostly up to about 57 µM; nearly all actives have a fitted effect of over 60% in size)
[10] = qHTS for Inhibitors of the Functional Ribonucleoprotein Complex (vRNP) of Lassa (LASV) Arenavirus: Viability assay - alamar blue signal for LASV Primary Screen (AID 1347083; calls by dose curve; tested in HEK293 reporter line; also: nearly all actives have a fitted effect of over 80% in size; also: potency is read from the fitted curve at half-maximal effect)
[11] = qHTS for Inhibitors of the Functional Ribonucleoprotein Complex (vRNP) of Lymphocytic Choriomeningitis Arenaviruses (LCMV): Viability assay - alamar blue signal for LCMV Primary Screen (AID 1347085; calls by dose curve; tested in HEK293 reporter line; also: series mostly up to about 57 µM; nearly all actives have a fitted effect of over 80% in size)
[12] = molecular target: Nucleoprotein (Lymphocytic choriomeningitis virus (strain Armstrong)) (UniProt P09992); test: qHTS for Inhibitors of the Functional Ribonucleoprotein Complex (vRNP) of Lymphocytic Choriomeningitis Arenaviruses (LCMV): LCMV Primary Screen - GLuc reporter signal (AID 1347086; calls by dose curve; also: series mostly up to about 57 µM; nearly all actives have a fitted effect of over 70% in size)
[13] = qHTS of pediatric cancer cell lines to identify multiple opportunities for drug repurposing: Primary screen for TC32 cells (AID 1347089); also: nearly all actives have a fitted effect of over 60% in size
Outline: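 qHTS, TC32, 48 h drug treatment, CellTiter-Glo luminescence as a proxy for metabolically active cells; primary top concentration 46 µM (MIPE 11-pt, NPC 8-pt); confirmatory 11-pt.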

[14] = qHTS of pediatric cancer cell lines to identify multiple opportunities for drug repurposing: Primary screen for DAOY cells (AID 1347090); also: nearly all actives have a fitted effect of over 55% in size; also: potency is read from the fitted curve at half-maximal effect
Outline: (§1)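 Eight- or eleven-point concentration series, 48 h treatment at 37 degrees C in growth media; readout CellTiter-Glo luminescence. Potency and efficacy were taken from the concentration-response curves.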

[15] = qHTS of pediatric cancer cell lines to identify multiple opportunities for drug repurposing: Primary screen for SJ-GBM2 cells (AID 1347091); also: potency is read from the fitted curve at half-maximal effect
Outline: as §1

[16] = qHTS of pediatric cancer cell lines to identify multiple opportunities for drug repurposing: Primary screen for A673 cells (AID 1347092); also: nearly all actives have a fitted effect of over 45% in size; also: potency is read from the fitted curve at half-maximal effect
Outline: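 Luminescence from CellTiter-Glo, taken after 15 min at room temperature, served as the proxy for metabolically active cells following 48 h treatment. Both potency and efficacy were taken from curves fitted to the titration data.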

[17] = qHTS of pediatric cancer cell lines to identify multiple opportunities for drug repurposing: Primary screen for SK-N-MC cells (AID 1347093); also: potency is read from the fitted curve at half-maximal effect
Outline: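 Metabolically active cells were quantified by ATP-dependent luminescence (CellTiter-Glo, 15 min at room temperature) following 48 h treatment. Cells had been plated at 500-1,000 per well and settled for 5 h beforehand.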

[18] = qHTS of pediatric cancer cell lines to identify multiple opportunities for drug repurposing: Primary screen for BT-37 cells (AID 1347094); also: series mostly up to about 57 µM
Outline: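 Cells seeded at 500-1,000 cells/well in growth media, rested 5 hours at 37 degrees C, 5% CO2, then dosed; MIPE compounds at 11-point (from 0.78 nM) and NPC at 8-point (from 0.59 nM) final concentrations. Viability by CellTiter-Glo luminescence after 48 hours.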

[19] = P-glycoprotein substrates identified in KB-3-1 adenocarcinoma cell line, qHTS therapeutic library screen (AID 1346986); also: nearly all actives have a fitted effect of over 60% in size
Outline: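 72 h cell-killing screen, 500 cells/well, CellTiter-Glo luminescence. Paired lines KB-3-1/KB-8-5-11; P-gp dependence checked by tariquidar co-treatment and HEK-293 MDR-19 versus empty-vector cells.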

[20] = molecular target: T1, Tyrosine-protein phosphatase non-receptor type substrate 1 (Homo sapiens) + Leukocyte surface antigen CD47 (Homo sapiens); test: CD47-SIRPalpha protein protein interaction - LANCE assay qHTS validation (AID 1347057; active = well fitted curve in the direction sought with a large enough effect in the signal ratio, with a control signal flat, not every such curve was filed as active; the % refers to the signal ratio; also: series mostly up to about 38 µM)
Outline: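 Inhibition of soluble CD47/SIRPalpha ectodomain association by titrated compounds, measured as 665/615 nm time-resolved FRET ratio after sequential 30 min room-temperature incubations.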

Sequence of Atrial natriuretic peptide receptor 1 (Homo sapiens) (P16066 whole entry, looked up): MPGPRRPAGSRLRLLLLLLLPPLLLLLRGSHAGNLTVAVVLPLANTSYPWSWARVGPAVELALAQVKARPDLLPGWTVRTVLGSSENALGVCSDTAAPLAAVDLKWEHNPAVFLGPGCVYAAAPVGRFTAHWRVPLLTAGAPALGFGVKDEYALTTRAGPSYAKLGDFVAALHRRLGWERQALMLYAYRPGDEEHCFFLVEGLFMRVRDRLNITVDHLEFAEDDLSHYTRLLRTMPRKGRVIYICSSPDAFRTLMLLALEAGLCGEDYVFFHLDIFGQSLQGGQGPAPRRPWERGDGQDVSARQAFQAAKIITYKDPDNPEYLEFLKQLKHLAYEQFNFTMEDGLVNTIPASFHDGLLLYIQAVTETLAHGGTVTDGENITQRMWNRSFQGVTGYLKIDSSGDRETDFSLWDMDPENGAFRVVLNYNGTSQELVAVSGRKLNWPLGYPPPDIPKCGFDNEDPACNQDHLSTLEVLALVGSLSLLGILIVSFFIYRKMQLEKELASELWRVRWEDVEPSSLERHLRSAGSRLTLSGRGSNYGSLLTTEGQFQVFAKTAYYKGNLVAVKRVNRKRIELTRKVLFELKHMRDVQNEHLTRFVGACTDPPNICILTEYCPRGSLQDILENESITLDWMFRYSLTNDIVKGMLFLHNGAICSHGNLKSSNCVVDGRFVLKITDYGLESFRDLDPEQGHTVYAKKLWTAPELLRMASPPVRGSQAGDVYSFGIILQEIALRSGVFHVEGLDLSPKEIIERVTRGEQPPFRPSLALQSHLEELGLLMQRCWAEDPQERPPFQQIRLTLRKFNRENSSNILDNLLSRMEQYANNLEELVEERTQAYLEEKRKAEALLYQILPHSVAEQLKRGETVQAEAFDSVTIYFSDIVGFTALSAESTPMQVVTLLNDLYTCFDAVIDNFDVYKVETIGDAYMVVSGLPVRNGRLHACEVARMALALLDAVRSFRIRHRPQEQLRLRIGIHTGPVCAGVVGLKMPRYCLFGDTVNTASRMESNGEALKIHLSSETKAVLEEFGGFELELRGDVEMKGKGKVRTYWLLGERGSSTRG
Sequence of Atrial natriuretic peptide receptor 2 (Homo sapiens) (P20594 whole entry, looked up): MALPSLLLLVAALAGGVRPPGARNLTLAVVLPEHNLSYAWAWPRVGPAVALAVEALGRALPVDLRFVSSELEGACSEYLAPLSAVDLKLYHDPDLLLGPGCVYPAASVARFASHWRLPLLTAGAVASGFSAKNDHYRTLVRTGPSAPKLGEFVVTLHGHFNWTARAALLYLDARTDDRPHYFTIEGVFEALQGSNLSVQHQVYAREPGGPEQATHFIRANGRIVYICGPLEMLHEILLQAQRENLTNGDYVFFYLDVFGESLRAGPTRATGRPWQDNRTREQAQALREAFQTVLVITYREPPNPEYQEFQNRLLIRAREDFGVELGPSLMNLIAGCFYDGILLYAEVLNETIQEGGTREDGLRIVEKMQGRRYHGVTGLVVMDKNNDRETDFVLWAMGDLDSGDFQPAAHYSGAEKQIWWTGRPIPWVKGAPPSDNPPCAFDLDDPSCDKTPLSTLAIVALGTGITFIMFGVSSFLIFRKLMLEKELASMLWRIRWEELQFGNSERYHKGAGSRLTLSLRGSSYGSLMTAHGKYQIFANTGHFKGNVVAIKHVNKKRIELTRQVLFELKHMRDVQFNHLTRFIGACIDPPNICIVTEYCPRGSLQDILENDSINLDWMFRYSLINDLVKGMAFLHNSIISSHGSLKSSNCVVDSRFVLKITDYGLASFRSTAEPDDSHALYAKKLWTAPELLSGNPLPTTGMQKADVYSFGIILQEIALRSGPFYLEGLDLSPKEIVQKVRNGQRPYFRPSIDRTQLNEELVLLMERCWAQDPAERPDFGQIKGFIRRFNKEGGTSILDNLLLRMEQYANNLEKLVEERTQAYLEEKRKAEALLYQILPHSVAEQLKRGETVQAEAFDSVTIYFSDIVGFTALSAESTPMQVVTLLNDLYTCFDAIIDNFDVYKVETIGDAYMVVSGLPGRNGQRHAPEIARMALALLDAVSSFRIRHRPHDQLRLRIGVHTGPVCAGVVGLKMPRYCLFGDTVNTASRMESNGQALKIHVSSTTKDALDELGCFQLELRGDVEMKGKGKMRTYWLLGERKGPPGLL
Sequence of Nucleoprotein (Lymphocytic choriomeningitis virus (strain Armstrong)) (P09992 whole entry, looked up): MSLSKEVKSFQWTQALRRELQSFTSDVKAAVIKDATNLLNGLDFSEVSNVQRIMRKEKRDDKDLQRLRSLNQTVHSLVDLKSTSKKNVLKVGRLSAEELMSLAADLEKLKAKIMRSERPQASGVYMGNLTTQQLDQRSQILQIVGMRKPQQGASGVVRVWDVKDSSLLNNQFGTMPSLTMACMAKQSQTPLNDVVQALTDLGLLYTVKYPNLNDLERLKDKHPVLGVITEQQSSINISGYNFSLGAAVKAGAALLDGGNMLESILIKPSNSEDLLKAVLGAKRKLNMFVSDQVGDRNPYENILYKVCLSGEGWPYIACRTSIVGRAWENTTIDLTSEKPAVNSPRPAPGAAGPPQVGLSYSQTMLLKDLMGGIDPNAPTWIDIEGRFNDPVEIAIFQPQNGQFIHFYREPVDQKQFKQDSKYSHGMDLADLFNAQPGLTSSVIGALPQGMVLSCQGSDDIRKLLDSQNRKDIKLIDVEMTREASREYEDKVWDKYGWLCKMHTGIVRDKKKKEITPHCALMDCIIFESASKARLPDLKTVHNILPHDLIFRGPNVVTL
Sequence of Parathyroid hormone/parathyroid hormone-related peptide receptor (Homo sapiens) (Q03431 whole entry, looked up): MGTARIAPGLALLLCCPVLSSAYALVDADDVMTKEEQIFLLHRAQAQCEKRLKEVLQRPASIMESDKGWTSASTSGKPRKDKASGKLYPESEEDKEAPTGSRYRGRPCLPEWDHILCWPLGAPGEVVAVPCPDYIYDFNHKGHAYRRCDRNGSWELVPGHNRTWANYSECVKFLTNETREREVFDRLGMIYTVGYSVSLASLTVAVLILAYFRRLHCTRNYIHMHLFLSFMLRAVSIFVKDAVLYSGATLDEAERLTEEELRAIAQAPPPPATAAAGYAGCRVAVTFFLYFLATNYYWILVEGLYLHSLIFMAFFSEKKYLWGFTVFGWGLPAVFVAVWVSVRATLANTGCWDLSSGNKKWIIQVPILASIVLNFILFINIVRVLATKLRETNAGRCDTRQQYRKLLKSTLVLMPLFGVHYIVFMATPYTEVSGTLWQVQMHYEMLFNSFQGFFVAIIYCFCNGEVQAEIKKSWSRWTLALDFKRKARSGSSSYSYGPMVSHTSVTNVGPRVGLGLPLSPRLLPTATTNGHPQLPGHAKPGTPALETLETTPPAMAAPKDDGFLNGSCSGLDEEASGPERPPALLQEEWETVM
T1 sequence (P78324 whole entry, looked up, the tested form may be a part): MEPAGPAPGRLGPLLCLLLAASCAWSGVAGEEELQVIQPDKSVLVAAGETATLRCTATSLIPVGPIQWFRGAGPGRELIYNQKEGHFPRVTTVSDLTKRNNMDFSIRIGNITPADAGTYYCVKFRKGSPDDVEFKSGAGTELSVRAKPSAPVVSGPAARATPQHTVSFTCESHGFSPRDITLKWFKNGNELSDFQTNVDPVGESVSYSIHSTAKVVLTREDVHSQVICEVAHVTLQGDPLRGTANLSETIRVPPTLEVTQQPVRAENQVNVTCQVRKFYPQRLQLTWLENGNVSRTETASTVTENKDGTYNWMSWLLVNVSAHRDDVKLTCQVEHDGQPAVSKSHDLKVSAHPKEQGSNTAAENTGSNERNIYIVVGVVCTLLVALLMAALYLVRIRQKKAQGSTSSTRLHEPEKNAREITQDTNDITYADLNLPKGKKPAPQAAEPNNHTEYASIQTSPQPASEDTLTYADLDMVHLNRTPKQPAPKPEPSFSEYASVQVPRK
T1 sequence (Q08722 whole entry, looked up, the tested form may be a part): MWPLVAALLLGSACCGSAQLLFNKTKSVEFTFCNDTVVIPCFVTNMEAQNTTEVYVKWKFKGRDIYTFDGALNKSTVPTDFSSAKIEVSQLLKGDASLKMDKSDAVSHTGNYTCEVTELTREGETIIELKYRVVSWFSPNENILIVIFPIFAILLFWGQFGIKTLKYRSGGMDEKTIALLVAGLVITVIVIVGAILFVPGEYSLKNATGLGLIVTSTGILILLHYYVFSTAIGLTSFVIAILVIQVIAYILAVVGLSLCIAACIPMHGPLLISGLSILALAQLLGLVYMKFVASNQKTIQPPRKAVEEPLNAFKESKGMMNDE

Row | SMILES | Potency [1] | Potency [2] | Potency [3] | Potency [4] | Potency [5] | outcome [6] | Potency [7] | outcome [8] | Potency [9] | Potency [10] | Potency [11] | Potency [12] | Potency [13] | Potency [14] | Potency [15] | Potency [16] | Potency [17] | Potency [18] | Potency [19] | outcome [20]
1 | NC1CC1c1ccccc1 (centres undefined) | inactive | inactive | inactive | inactive | inactive | inactive | inactive | inactive | inactive | inactive | inactive | inactive | inactive | inactive | inactive | inactive | inactive | inactive |  | 
2 | O=c1cccc2n1CC1CNC[C@H]2C1 | inactive |  |  |  | inactive |  |  |  | inactive | 27.3 µM (active) |  | inactive | inactive | 18.7 µM (active) | 5.9 µM (active) | 4.69 µM (active) | 4.69 µM (active) |  | inactive | 
3 | CCC(=O)OC1CCC2C3CCC4=CC(=O)CC[C@@]4(C)C3CC[C@]12C (some centres undefined) |  |  |  |  | inactive |  |  |  | inactive | inactive | inactive | inactive | inactive | inactive | inactive |  | 9.35 µM (active) | inactive | inactive | 
4 | CCCN1CCC[C@H](c2cccc(O)c2)C1 | inactive | inactive | inactive | inactive | inactive |  | inactive | inactive | inactive | inactive | inactive | inactive |  |  |  |  |  |  |  | inactive
5 | CC(Cc1ccc(O)cc1)NCC(O)c1cc(O)cc(O)c1 (centres undefined) | inactive | inactive | inactive | inactive | inactive |  | inactive | inactive | inactive | inactive | inactive | inactive | inactive |  | inactive | inactive | inactive | inactive |  | 
6 | CCN1C[C@]2(OC(=O)c3ccccc3NC(C)=O)CC[C@H](OC)[C@@]34[C@H]5CC6[C@@H](OC)C[C@](O)(C(C[C@@H]23)[C@@H]14)[C@@]5(O)[C@@H]6OC | inactive |  |  |  | inactive |  |  |  | inactive | inactive | inactive | inactive | inactive |  | inactive | inactive |  | inactive | inactive | 
7 | CCCCCCCCCC(CC)c1ccc(S(=O)(=O)O)cc1 (centres undefined) | inactive |  |  |  | inactive |  |  |  | inactive | inactive | inactive | inactive | inactive | inactive |  |  |  |  |  | 
8 | NC(=O)CN1CC(O)CC1=O (centres undefined) | inactive | inactive |  | inactive | inactive |  | inactive | inactive | inactive | inactive | inactive | inactive |  |  |  |  |  |  |  | 
9 | C[C@@H]1[C@H](O)[C@@H](C)C=CC=CCCC=CC=CC=CC=C[C@H](O[C@H]2O[C@@H](C)[C@H](O)[C@@H](N)[C@@H]2O)CC2O[C@](O)(C[C@@H](O)[C@H](O)CC[C@@H](O)C[C@@H](O)C[C@@H](O)CC(=O)O[C@H]1C)C[C@H](O)[C@H]2C(=O)O | inactive |  |  |  | inactive |  |  |  | inactive | inactive | inactive | inactive | inactive |  | inactive | inactive | inactive | inactive | inactive | 

From PubChem BioAssay (NCATS)
